BoNT A protease: blocks Botulinum neurotoxin A light chain protease | AID 588499 | 360,000 compounds, 0.17% hits | multiplex microsphere protease substrate cleavage, flow cytometry | inhibition, % at 10 µM
Anthrax LF prot: inhibitors of Bacillus anthracis lethal factor protease; multiplex microsphere protease cleavage assay, LF; inhibition, % at 10 µM; 360,000 compounds, 0.12% hits
Target sequence (P15917 whole entry, looked up): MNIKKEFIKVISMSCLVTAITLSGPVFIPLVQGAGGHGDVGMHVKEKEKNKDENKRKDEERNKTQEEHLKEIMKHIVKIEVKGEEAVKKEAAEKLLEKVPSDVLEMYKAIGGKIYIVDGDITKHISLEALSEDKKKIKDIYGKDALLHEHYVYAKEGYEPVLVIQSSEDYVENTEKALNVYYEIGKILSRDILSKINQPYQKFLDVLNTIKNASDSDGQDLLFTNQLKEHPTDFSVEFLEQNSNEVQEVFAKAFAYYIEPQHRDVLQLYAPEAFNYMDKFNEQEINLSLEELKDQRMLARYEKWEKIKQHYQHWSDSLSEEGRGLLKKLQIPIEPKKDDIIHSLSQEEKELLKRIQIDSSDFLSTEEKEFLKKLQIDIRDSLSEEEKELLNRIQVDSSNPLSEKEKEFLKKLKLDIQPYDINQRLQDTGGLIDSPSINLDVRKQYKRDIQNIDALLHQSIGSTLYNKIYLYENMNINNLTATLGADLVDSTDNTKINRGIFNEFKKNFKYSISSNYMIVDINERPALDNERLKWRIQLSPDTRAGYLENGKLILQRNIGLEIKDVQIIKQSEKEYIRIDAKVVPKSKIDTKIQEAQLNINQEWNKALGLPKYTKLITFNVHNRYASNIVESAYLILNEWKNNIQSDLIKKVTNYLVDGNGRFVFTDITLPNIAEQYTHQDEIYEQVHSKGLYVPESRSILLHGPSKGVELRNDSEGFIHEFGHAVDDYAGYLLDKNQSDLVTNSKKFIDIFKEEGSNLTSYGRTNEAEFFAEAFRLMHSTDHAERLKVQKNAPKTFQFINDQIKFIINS
Autofluor counter: flagged as autofluorescent in microsphere protease counterscreen; fluorescence intensity (concentration not given with the values); 360,000 compounds, 3.1% hits; compound autofluorescence counterscreen, microsphere flow cytometry; stronger effect = higher value; in the data active = fluorescence intensity above about 16000; inconclusive = no clear call, values can overlap the other calls
BoNT-F LC inh: blocks Botulinum neurotoxin F light chain protease. inhibition, % at 10 µM. Multiplex microsphere protease cleavage assay, flow cytometry. 360,000 compounds, 0.22% hits; in the data active = inhibition above about 35%, passing the limit was not always enough; inconclusive = no clear call, values can overlap the other calls
Numbers stand for hits. Shown are actives, neighbours in structure and some others; about 3.5% of the full set was active somewhere. Cut-off read from the data, not from the text of the source, unless noted: active = inhibition above about 30%; inconclusive = no clear call, values can overlap the other calls; inactive = below that.

`Cc1ccc(C2=N/C(=C/c3cccs3)C(=O)N2Nc2ccccc2)cc1` gave BoNT A protease 80, Anthrax LF prot 58, Autofluor counter inactive and BoNT-F LC inh 43.
`O=C(NCCCn1ccnc1)c1cc(-c2ccc3c(c2)OCO3)on1` gave BoNT A protease inactive, Anthrax LF prot inactive, Autofluor counter 20683 and BoNT-F LC inh inactive.
For COc1ccc(C(=O)Nc2ccc3c(c2)nc(CCNC(C)=O)n3C)cc1 the results were BoNT A protease inactive, Anthrax LF prot inactive, Autofluor counter 20535 and BoNT-F LC inh inactive.
For C=C(C)Cn1c2ccc(NC(=S)NCc3ccccc3F)cc2c(=O)n1C the results were BoNT A protease inactive, Anthrax LF prot inactive, Autofluor counter inactive and BoNT-F LC inh inactive.
Screening COc1nc(C#N)nc(N(C)C)n1 returned BoNT A protease inactive, Anthrax LF prot inactive, Autofluor counter 20512 and BoNT-F LC inh inactive.
Cc1ccc(S(=O)(=O)NC2CCC(C(=O)O)CC2)cc1 (stereo not drawn) was read as BoNT A protease inactive, Anthrax LF prot inactive, Autofluor counter 17170 and BoNT-F LC inh inactive.
Screening O=C(O)CCC(=O)N1CCc2cc(S(=O)(=O)NC3CCCC3)ccc21 returned BoNT A protease inactive, Anthrax LF prot inactive, Autofluor counter 21391 and BoNT-F LC inh inactive.
`CCOc1ncccc1C(=O)NCc1ccccc1Cl` gave BoNT A protease inactive, Anthrax LF prot inactive, Autofluor counter inactive and BoNT-F LC inh inactive.
`CCOC(=O)c1c(NC(C)=O)sc2c1CCC(C=NCCCN(CC)CC)=C2Sc1ccccc1` gave BoNT A protease 68, Anthrax LF prot 31, Autofluor counter inactive and BoNT-F LC inh inactive.
Screening CCOc1ccc(-c2c(=O)n(OCc3ccccn3)c3ccccc3[n+]2[O-])cc1 returned BoNT A protease inactive, Anthrax LF prot inactive, Autofluor counter 22653 and BoNT-F LC inh inactive.
For Cc1nc(C)n(CC(C)C(=O)N2CCN(S(=O)(=O)c3ccccc3)CC2)n1 (stereo not drawn) the results were BoNT A protease inactive, Anthrax LF prot inactive, Autofluor counter inactive and BoNT-F LC inh inactive.
Screening O=C(O)CCC(=O)N1CCc2cc(S(=O)(=O)NC3CCCc4ccccc43)ccc21 (stereo not drawn) returned BoNT A protease inactive, Anthrax LF prot inactive, Autofluor counter inactive and BoNT-F LC inh inactive.
For CC(C)(C)c1cc(NS(=O)(=O)c2ccc3c(c2)OCCO3)on1 the results were BoNT A protease inactive, Anthrax LF prot inactive, Autofluor counter inactive and BoNT-F LC inh inactive.
Screening COc1ccc(N2C(=O)CC(Sc3nc4ccccc4s3)C2=O)cc1 (stereo not drawn) returned BoNT A protease inactive, Anthrax LF prot inactive, Autofluor counter inactive and BoNT-F LC inh inactive.
Screening CCc1cc2c(SCC(=O)c3ccc(Cl)s3)ncnc2s1 returned BoNT A protease inactive, Anthrax LF prot inactive, Autofluor counter inactive and BoNT-F LC inh inactive.
O=C(OCC(=O)N1CCN(c2ccccc2)CC1)c1cccc(Cl)c1 was read as BoNT A protease inconclusive, Anthrax LF prot inactive, Autofluor counter 23047 and BoNT-F LC inh inactive.
`CN(C(=O)c1ccc(NC(=O)Cc2ccc(NC(=O)C3CCCN(C(=O)CCc4ccccc4)C3)cc2)cc1)C1CCCC1` (stereo not drawn) gave BoNT A protease inactive, Anthrax LF prot inactive, Autofluor counter inactive and BoNT-F LC inh inactive.
Cc1cc2c(c(=O)n1CCN(C)C)C(c1ccncc1)C(C#N)=C(N)O2 (stereo not drawn) was read as BoNT A protease inactive, Anthrax LF prot inactive, Autofluor counter inactive and BoNT-F LC inh inactive.
Screening CC(C)NC(=O)N(C)C[C@H]1OCc2cnnn2CCCC(=O)N([C@H](C)CO)C[C@H]1C returned BoNT A protease inactive, Anthrax LF prot inactive, Autofluor counter inactive and BoNT-F LC inh inactive.
`CC(=O)N1CCN(C(=O)COC(=O)/C=C/c2ccc(C(F)(F)F)cc2)CC1` gave BoNT A protease inactive, Anthrax LF prot inactive, Autofluor counter inactive and BoNT-F LC inh inactive.
O=C(c1ccccc1F)c1cn(Cc2ccccc2)c2ccccc12 was read as BoNT A protease inactive, Anthrax LF prot inactive, Autofluor counter 22262 and BoNT-F LC inh inactive.
CCN(c1ccccc1)S(=O)(=O)c1ccc(Oc2ccc(C(C)=O)cc2OC)nc1 was read as BoNT A protease inactive, Anthrax LF prot inactive, Autofluor counter inactive and BoNT-F LC inh inactive.
For COc1ccc(-n2c(-c3ccc(C)cc3)nc3ccccc3c2=O)cc1 the results were BoNT A protease inactive, Anthrax LF prot inactive, Autofluor counter inactive and BoNT-F LC inh inactive.
Screening Cc1cc(SCC(=O)N/N=C/c2ccc(O)c(O)c2O)c(C)cc1Br returned BoNT A protease inactive, Anthrax LF prot inactive, Autofluor counter 22001 and BoNT-F LC inh inactive.
For CC(=O)c1cccc(NC(=O)c2ccoc2C)c1 the results were BoNT A protease inactive, Anthrax LF prot inactive, Autofluor counter inactive and BoNT-F LC inh inactive.
CN1CCN(Cc2ccc(OCc3ccccc3)cc2)CC1 was read as BoNT A protease inactive, Anthrax LF prot inactive, Autofluor counter inactive and BoNT-F LC inh inactive.
Screening COC(=O)CCC(=O)c1oc2ccc(Br)cc2c1N returned BoNT A protease inactive, Anthrax LF prot inactive, Autofluor counter 16549 and BoNT-F LC inh inactive.
Cc1ccc(S(=O)(=O)NNC(=O)c2ccccc2O)cc1 was read as BoNT A protease inactive, Anthrax LF prot inactive, Autofluor counter inactive and BoNT-F LC inh 39.
For Cc1ccc(S(=O)c2ccc(C)cc2)cc1 the results were BoNT A protease inconclusive, Anthrax LF prot inactive, Autofluor counter 20056 and BoNT-F LC inh inactive.
CCCCn1c(=N)n(CC(=O)c2ccco2)c2ccccc21 was read as BoNT A protease inactive, Anthrax LF prot inactive, Autofluor counter inactive and BoNT-F LC inh inactive.
For CCOc1cc(C2C(C(=O)OC)=CN(Cc3ccc(Cl)cc3)C=C2C(=O)OC)ccc1O the results were BoNT A protease inactive, Anthrax LF prot inactive, Autofluor counter inactive and BoNT-F LC inh 48.
COCC(=O)Nc1nc2n(n1)C(c1ccccc1Cl)CC(c1ccc(OC)cc1)N2 (stereo not drawn) was read as BoNT A protease inactive, Anthrax LF prot inactive, Autofluor counter 20336 and BoNT-F LC inh inactive.
COc1cccc(N/C(SC)=C(/C#N)C(N)=O)c1 was read as BoNT A protease inactive, Anthrax LF prot inactive, Autofluor counter 23601 and BoNT-F LC inh inactive.
`CC(=NNC(=S)N1CC2CCC(CC2)C1)c1cccc(C)n1` gave BoNT A protease inactive, Anthrax LF prot inactive, Autofluor counter inactive and BoNT-F LC inh 44.8.
Screening N#Cc1nc(Cc2cccc3ccccc23)oc1NCCCN1CCOCC1 returned BoNT A protease inactive, Anthrax LF prot inactive, Autofluor counter inactive and BoNT-F LC inh inactive.
Screening Cc1ccccc1-c1nc(CN2CCC(C(=O)NCc3ccco3)CC2)c(C)o1 returned BoNT A protease inactive, Anthrax LF prot inactive, Autofluor counter 21224 and BoNT-F LC inh inactive.
For COc1ccccc1NC(=O)C1CCCCN1S(=O)(=O)c1ccc(F)cc1 (stereo not drawn) the results were BoNT A protease inactive, Anthrax LF prot inactive, Autofluor counter 16434 and BoNT-F LC inh inactive.
O=C(Nc1ccc(F)cc1)N1CCOCC1 was read as BoNT A protease inconclusive, Anthrax LF prot inactive, Autofluor counter 19165 and BoNT-F LC inh inactive.
Screening COc1cccc(NC(=O)c2cnsn2)c1 returned BoNT A protease inactive, Anthrax LF prot inactive, Autofluor counter 17160 and BoNT-F LC inh inactive.
`CC1(C)CC(=O)C2=C(C1)N(c1ccc(F)cc1)C(=O)C2(NC(=O)c1ccccc1F)C(F)(F)F` (stereo not drawn) gave BoNT A protease inactive, Anthrax LF prot inactive, Autofluor counter inactive and BoNT-F LC inh inactive.
